The text below walks through data of PubChem BioAssay.

The subject of assay [1] is Plasmodium falciparum Sir2 (PF13_0152, Sir2A). As to the kind of experiment: Plasmodium falciparum Sir2A binding compounds – biochemical, small-molecule microarray, 635 nm fluorescence, primary screen (AID 1098).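 Also: score merges spot fluorescence intensity with its signal-to-noise ratio.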 The settings on record: fluorescence 635 nm, higher = more signal.
A short description of assay [2]: probe aDKK1 binding to arrayed compounds – biochemical, biotinylated probe, 635/667 nm fluorescence, primary screen (AID 1099).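 Also: score merges 667nm spot fluorescence with signal to noise across triplicate slides.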 The settings on record: small-molecule microarray, higher = more signal.
The nature of assay [3]: probe aCHRDL2 binding to arrayed compounds – biochemical, biotinylated probe, 635/667 nm fluorescence, primary screen (AID 1100). The following applies: small-molecule microarray, higher = more signal.
The nature of assay [4]: change in splice reporter luminescence, either direction, cell-based, HEK293, spliceosome inhibition project, primary screen (AID 1101).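 Also: HEK293 cells carrying a splicing-competent luciferase reporter gene; test concentration not given here.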 The settings on record: HEK293 splicing luciferase reporter, 24 h, higher = more signal, called active from +8 up or from −8 down. Background: Reporter assays use an easily measured gene product as a stand-in for the process of interest.
Assay [5] deals with Fibroblast growth factor 10 (Homo sapiens) (UniProt O15520). As to the kind of experiment: compounds binding fibroblast growth factor 10 – biochemical, small-molecule microarray, 635 nm fluorescence, primary screen (AID 1102). The settings on record: FGF10 binding, fluorescence 635 nm, higher = more signal.
The test system of assay [6] is glycogen synthase kinase-3 (GSK3A per assay name; protocol says GSK3B). As to the kind of experiment: compounds binding glycogen synthase kinase-3 – biochemical, small-molecule microarray, 635 nm fluorescence, GSK3A, primary screen (AID 1103). Also: the record names both GSK3A and GSK3B. The following applies: fluorescence 635 nm, higher = more signal.
The target in assay [7] is Epidermal growth factor receptor (Homo sapiens) (UniProt P00533). Put plainly: compounds binding epidermal growth factor receptor – biochemical, small-molecule microarray, 635 nm fluorescence, primary screen (AID 1104).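 Also: score merges 667 nm emission intensity with spot signal to noise over triplicate slides.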 The settings on record: EGFR binding, higher = more signal.
Assay [8] concerns the target Follistatin-related protein 3 (Homo sapiens) (UniProt O95633). Put plainly: compounds binding follistatin-related protein 3 – biochemical, small-molecule microarray, 635 nm fluorescence, primary screen (AID 1105).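 Also: score merges emission near 667 nm and signal to noise per printed spot across three slides.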 The settings on record: FSTL3 binding, higher = more signal.
For assay [9], the target named is Dickkopf-related protein 1 (Homo sapiens) (UniProt O94907). As to the kind of experiment: small molecules binding DKK1 protein – biochemical, small-molecule microarray, 635 nm fluorescence scan, primary screen (AID 1106).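 Also: score merges emission near 667 nm with signal to noise over three replicate slides.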 The following applies: higher = more signal.
Assay [10] relates to Inhibin beta A chain (activin A). Put plainly: small molecules binding activin A – biochemical, small-molecule microarray, 635 nm fluorescence scan, primary screen (AID 1107).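 Also: mouse activin A protein probed at 4.33 µg/mL on printed slides; score merges bound-protein fluorescence near 667 nm with spot signal-to-noise.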 The settings on record: INHBA, higher = more signal.
The subject of assay [11] is Human papillomavirus type 1a protein E7 (residues 44-93). As to the kind of experiment: small molecules binding HPV E7 44-93 – biochemical, small-molecule microarray, residues 44-93, 635 nm fluorescence, primary screen (AID 1108).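 Also: E7 fragment applied at 1 µg/mL in TBST for 1 h at 4 C; score combines spot fluorescence with its signal to noise ratio.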 The settings on record: fluorescence 635 nm, higher = more signal.
Assay [12] is described as follows: hepatitis C replication reporter changes, two-sided – Huh7 cells, luciferase reporter, HCV replication inhibitor project, primary screen (AID 1109).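 Also: huh7 hepatoma cells harbouring a luciferase neomycin HCV replicon reporter; luciferase luminescence as measure of HCV replicon replication; test concentration not given here.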 The following applies: Huh7 HCV replicon luciferase reporter, 48 h; higher = more signal.
The target in assay [13] is Left-right determination factor 2 (Homo sapiens) (UniProt O00292). As to the kind of experiment: small molecules binding LEFTY2 protein – biochemical, small-molecule microarray, 635 nm fluorescence scan, primary screen (AID 1110). The following applies: higher = more signal.
In assay [14] the target is Calmodulin-1 (Homo sapiens) (UniProt P0DP23). As to the kind of experiment: small molecules binding calmodulin-1 with EGTA – biochemical, small-molecule microarray, Cy5-labelled CALM1, profiling panel (AID 1111).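 Also: labelled calmodulin applied in Tris saline Tween buffer holding calcium plus EGTA and DTT.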 The settings on record: Cy5-CALM1 binding fluorescence, higher = more signal.
Assay [15] shares this target. Put plainly: small molecules binding Ca-loaded calmodulin-1 – biochemical, small-molecule microarray, Cy5-labelled CALM1, plus calcium, artefact control for SMM control-protein annotation, profiling panel (AID 1112).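 Also: score merges spot fluorescence with signal to noise from triplicate slides.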 The settings on record: Cy5-CALM1 binding fluorescence, higher = more signal.
Assay [16] is described as follows: probe aWnt5a binding to arrayed compounds – biochemical, biotinylated probe, 635/667 nm fluorescence, primary screen (AID 1113).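 Also: score merges 667 nm fluorescence intensity with signal-to-noise per printed feature.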 The following applies: small-molecule microarray, higher = more signal.
Assay [17] is described as follows: probe aShh binding to arrayed compounds – biochemical, biotinylated probe, 635/667 nm fluorescence, primary screen (AID 1114).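 Also: probe is biotin-labelled aShh protein from a stem cell growth factor screen; measures binding of labelled protein to compounds printed on the slide; score merges feature fluorescence at 667 nm with signal-to-noise.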 The settings on record: small-molecule microarray, higher = more signal.
Assay [18] in a line: probe aNog binding to arrayed compounds – biochemical, biotinylated probe, 635/667 nm fluorescence, primary screen (AID 1115).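 Also: probe is biotinylated aNog protein used at 0.15 µg/mL for 1 h at 4 C; z-score combines 667 nm fluorescence of each spot with its signal to noise.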 The following applies: small-molecule microarray, higher = more signal.
Assay [19] addresses Torsin-1A-interacting protein 1 (Homo sapiens) (UniProt Q5JTV8). As to the kind of experiment: compound microarray binding of lysate hLAP1 – cell lysate, small-molecule microarray, COS7 lysate, 635/667 nm fluorescence, primary screen (AID 1116). The settings on record: 635 nm fluorescence, higher = more signal.
The target of assay [20] is Alpha-bungarotoxin (Bungarus multicinctus) (UniProt P60615). As to the kind of experiment: compounds binding labelled alpha-BTX control protein – biochemical, small-molecule microarray, Alexa647 label, 635/667 nm fluorescence, artefact control for SMM control protein annotation, profiling panel (AID 1117). The following applies: alpha-BTX-A647 binding fluorescence, higher = more signal.

The source made the active and inactive calls.

Sequence of Fibroblast growth factor 10 (Homo sapiens) (O15520 whole entry, looked up): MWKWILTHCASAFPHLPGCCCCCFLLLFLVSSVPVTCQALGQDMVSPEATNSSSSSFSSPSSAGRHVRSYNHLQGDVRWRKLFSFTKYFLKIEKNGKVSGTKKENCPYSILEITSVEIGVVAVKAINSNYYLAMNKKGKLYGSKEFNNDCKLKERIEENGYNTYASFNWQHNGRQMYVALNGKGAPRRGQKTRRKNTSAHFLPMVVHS
Sequence of Alpha-bungarotoxin (Bungarus multicinctus) (P60615 whole entry, looked up): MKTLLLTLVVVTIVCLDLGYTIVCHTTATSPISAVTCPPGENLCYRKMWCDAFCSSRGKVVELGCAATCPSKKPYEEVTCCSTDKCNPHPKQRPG
Sequence of Torsin-1A-interacting protein 1 (Homo sapiens) (Q5JTV8 whole entry, looked up): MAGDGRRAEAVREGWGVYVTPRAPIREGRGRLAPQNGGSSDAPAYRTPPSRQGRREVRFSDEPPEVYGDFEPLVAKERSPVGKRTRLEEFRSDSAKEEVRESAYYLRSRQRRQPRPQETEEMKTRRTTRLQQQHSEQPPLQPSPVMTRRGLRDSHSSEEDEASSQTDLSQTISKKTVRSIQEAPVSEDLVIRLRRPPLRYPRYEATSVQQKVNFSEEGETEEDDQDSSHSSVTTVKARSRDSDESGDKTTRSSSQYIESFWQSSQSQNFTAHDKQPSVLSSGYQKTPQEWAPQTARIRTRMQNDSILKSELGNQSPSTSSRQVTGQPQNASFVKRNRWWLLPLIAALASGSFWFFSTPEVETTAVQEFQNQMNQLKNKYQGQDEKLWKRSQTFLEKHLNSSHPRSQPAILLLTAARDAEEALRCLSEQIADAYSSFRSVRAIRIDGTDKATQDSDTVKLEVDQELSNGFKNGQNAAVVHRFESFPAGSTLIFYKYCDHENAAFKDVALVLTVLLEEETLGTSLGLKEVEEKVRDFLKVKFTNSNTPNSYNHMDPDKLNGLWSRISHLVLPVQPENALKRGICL
Sequence of Epidermal growth factor receptor (Homo sapiens) (P00533 whole entry, looked up): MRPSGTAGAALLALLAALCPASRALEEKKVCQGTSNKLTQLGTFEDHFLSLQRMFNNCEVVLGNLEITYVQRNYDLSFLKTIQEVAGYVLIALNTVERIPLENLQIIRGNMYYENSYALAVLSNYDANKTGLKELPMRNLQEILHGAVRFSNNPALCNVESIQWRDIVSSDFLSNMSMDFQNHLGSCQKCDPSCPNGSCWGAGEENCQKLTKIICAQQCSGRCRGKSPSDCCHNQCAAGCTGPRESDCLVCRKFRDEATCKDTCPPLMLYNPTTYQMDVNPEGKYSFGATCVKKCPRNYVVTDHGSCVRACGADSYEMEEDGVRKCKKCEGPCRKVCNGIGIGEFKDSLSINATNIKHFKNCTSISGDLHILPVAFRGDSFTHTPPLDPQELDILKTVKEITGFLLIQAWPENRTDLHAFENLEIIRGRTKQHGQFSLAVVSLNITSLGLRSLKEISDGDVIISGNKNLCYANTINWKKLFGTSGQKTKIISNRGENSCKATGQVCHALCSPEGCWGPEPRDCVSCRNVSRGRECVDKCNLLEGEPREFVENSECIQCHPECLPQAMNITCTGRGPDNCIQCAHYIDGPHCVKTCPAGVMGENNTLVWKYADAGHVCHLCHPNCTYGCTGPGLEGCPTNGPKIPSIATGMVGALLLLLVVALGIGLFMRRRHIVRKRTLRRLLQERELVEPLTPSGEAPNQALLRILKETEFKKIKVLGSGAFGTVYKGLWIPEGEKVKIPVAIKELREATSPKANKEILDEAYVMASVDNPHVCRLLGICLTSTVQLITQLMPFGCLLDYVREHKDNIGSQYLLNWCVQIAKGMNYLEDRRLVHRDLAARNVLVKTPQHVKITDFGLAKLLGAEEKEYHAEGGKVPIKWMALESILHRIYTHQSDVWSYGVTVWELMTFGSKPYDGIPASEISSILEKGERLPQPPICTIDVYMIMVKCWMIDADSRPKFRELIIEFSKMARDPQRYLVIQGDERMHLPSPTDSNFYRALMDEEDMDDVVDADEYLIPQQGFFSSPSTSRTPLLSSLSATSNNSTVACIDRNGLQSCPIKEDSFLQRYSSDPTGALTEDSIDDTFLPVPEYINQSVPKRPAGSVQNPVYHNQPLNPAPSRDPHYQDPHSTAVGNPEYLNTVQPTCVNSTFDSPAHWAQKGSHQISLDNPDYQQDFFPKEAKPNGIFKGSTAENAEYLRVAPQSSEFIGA
Sequence of Follistatin-related protein 3 (Homo sapiens) (O95633 whole entry, looked up): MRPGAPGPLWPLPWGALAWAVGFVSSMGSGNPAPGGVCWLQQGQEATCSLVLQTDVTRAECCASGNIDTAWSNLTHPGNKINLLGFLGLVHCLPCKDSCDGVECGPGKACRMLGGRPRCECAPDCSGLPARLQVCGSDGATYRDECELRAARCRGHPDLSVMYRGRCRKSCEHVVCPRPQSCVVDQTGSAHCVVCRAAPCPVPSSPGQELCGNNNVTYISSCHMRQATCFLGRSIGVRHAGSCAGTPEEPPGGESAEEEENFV
Sequence of Dickkopf-related protein 1 (Homo sapiens) (O94907 whole entry, looked up): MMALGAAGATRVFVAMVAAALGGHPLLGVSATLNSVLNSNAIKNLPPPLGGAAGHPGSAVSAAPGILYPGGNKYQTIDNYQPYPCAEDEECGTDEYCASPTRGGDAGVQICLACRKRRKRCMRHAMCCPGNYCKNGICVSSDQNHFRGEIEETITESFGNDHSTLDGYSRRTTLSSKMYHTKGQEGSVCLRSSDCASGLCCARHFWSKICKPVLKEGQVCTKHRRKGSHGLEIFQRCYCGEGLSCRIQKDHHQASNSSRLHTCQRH
Sequence of Left-right determination factor 2 (Homo sapiens) (O00292 whole entry, looked up): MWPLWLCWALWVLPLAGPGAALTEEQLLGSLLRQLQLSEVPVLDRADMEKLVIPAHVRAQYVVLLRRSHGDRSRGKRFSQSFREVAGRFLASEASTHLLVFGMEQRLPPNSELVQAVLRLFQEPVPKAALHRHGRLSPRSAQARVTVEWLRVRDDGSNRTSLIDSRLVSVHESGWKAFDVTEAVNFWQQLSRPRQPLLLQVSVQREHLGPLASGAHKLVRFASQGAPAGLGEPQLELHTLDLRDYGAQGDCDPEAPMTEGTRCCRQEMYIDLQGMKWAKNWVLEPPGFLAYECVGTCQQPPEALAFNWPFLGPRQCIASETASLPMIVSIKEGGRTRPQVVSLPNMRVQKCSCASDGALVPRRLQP

As for `C=CCNC(=O)[C@@H]1[C@H]2C(=O)O[C@H](c3ccccc3)[C@H](c3ccccc3)N2[C@H](c2ccc(OCCO)cc2)[C@@]12C(=O)Nc1ccc(C#CC3=CCCCC3)cc12`, the composite z-score in assay [1] is 1.11; in [2], -0.297; in assay [3], -0.299; in assay [5], 1.17; in assay [6], 1.21; in assay [7] it was 0.39. The composite z-score in assay [8] is 0.882; in assay [9] it was 0.586; in assay [10], -0.621; in [11], 0.0834; in assay [13], 0.413; in [14], 1.62. The composite z-score was 0.107 in assay [15]; -0.012 in [16]; 0.103 in assay [17]; 0.843 in assay [18]; 0.803 in [19]; 2.23 in assay [20]. Besides, the z-score in assay [4] is -0.384 (inactive); in assay [12] it was -2.53.

As for `C=CCOC(=O)[C@@H]1[C@H]2C(=O)O[C@H](c3ccccc3)[C@H](c3ccccc3)N2[C@H](c2ccc(OCCOC(=O)[C@H]3C[C@H]4C(=O)N[C@@H](CCCCN(C)C)C(=O)N4[C@H]3c3cccc(OCCO)c3)cc2)[C@@]12C(=O)Nc1ccccc12`, the composite z-score in assay [1] was 0.938; in assay [2] it was 0.342; in assay [3] it was 0.707; in assay [5], -0.515; in [6], 0.602; in assay [7], -0.632. Besides, the composite z-score in [8] is -0.335; in [9], -0.679; in assay [10], 0.0981; in assay [11] it was 0.313; in assay [13] it was -1.19; in [14], 0.12. In addition, the composite z-score in [15] was 0.177; in [16], -0.033; in assay [17] it was 0.584; in [18], 0.511; in assay [19], 0.518; in assay [20], 0.175. Also, the z-score is 0.0554 (inactive) in assay [4] and -0.772 in [12].

Turning to `CC(C)[Si]1(C(C)C)OCc2cc(-c3ccc(-c4ccc(Cl)c(Cl)c4)o3)nc(-c3ccc(Oc4ccccc4)cc3)c21`, the composite z-score in assay [1] was -0.952; in [2], 0.118; in assay [3] it was 0.745; in [5] it was -1.78; in assay [6], -2.03; in assay [7] it was -1.46. The composite z-score in assay [8] was -2.09; in assay [9] it was -2.01; in [10], 0.434; in [11] it was -1.76; in assay [13], -1.44; in assay [14], -0.168. In addition, the composite z-score in assay [15] was 0.698; in assay [16] it was -0.265; in assay [17], -0.243; in assay [18], -0.132; in assay [19] it was -1.22; in assay [20], -1.55. For the same compound, the values for the z-score in assay [4] and in assay [12] were -1.25 (inactive) and -0.105, respectively.

As for `O=C(c1ccccc1)N1Cc2ccccc2C[C@@]2(N=C(c3ccc(OCCCO)cc3)O[C@H]2c2ccccc2)C1=O`, the composite z-score in assay [1] is 1.26; in [2], -0.114; in assay [3], -0.0152; in assay [5], 1.38; in assay [6], 1.3; in assay [7], 0.699. The composite z-score in [8] was 0.963; in assay [9] it was 0.777; in [10], -0.395; in [11] it was 1.38; in assay [13] it was 0.821; in [14] it was 2.64. The composite z-score in assay [15] is -0.249; in assay [16], -0.0515; in assay [17], 0.0483; in [18], -0.432; in assay [19], 2.39; in [20], 1.01. For the same compound, the z-score is -0.847 (inactive) in assay [4] and -2.91 in [12].

Consider `Cc1ccc(S[C@]2(C(=O)NCC(C)C)CC(=O)N(C(C)C)[C@@H]2c2ccc(CO)cc2I)cc1`, for which the composite z-score in assay [1] was 0.115; in assay [2], 0.669; in assay [3] it was 1.28; in assay [5] it was -0.679; in [6], -1.03; in [7], -0.941. Besides, the composite z-score is -0.573 in assay [8]; -0.7 in [9]; 0.256 in [10]; 0.297 in [11]; -1.62 in [13]; -1.21 in assay [14]. Besides, the composite z-score in assay [15] is 0.0034; in assay [16], -0.112; in assay [17], -0.0035; in [18], -0.131; in assay [19], 0.626; in assay [20], -0.659. In addition, the z-score was -1.14 (inactive) in assay [4] and -0.98 in assay [12].

In the case of `CCCN1C(=O)[C@@]2(c3ccc([N+](=O)[O-])cc3)CC(=O)N(C3CCCCC3)[C@@H]2c2ccc(CO)cc21`, the composite z-score in assay [1] is 0.219; in assay [2], 0.27; in assay [3], -0.12; in [5], 0.453; in assay [6], 0.478; in assay [7], 0.121. The composite z-score was 0.41 in assay [8]; 1.2 in assay [9]; 0.898 in [10]; 0.202 in [11]; 0.445 in assay [13]; -0.0766 in assay [14]. Moreover, the composite z-score in assay [15] was -0.567; in assay [16], -0.18; in [17], -0.225; in assay [18], -0.0165; in assay [19] it was -0.349; in assay [20], -0.171. Also, the z-score in [4] was -0.237 (inactive); in assay [12], -0.136.
